From PubChem BioAssay (NCI)
Compounds without any hit were thinned out: in the full panel of roughly 83,000, 20% have a hit.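 96-well plates, one dose, 48 hours. Percent growth reported; active if below 10.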 Values without a mark were called inactive. The source made the active and inactive calls.

Tests used:
Assay in all cases: NCI-60 one-dose screen, 48 h (100 = growth as untreated, 0 = no growth, -100 = all killed)
Settings in all cases: 10 µM unless noted
NCI-H23 lung = tested on: NCI-H23 lung
NCI-H226 lung = tested on: NCI-H226 lung
NCI-H322M lung = tested on: NCI-H322M lung
HOP-62 NSCLC = tested on: HOP-62 NSCLC
NCI-H460 lung = tested on: NCI-H460 lung
HOP-92 NSCLC = tested on: HOP-92 NSCLC
NCI-H522 lung = tested on: NCI-H522 lung
A549/ATCC NSCLC = tested on: A549/ATCC NSCLC
786-0 renal = tested on: 786-0 renal
COLO 205 colon = tested on: COLO 205 colon
DU-145 prostate = tested on: DU-145 prostate
K-562 leukemia = tested on: K-562 leukemia
MALME-3M melanoma = tested on: MALME-3M melanoma
MDA-MB-231 breast = tested on: MDA-MB-231 breast
RXF 393 renal = tested on: RXF 393 renal
SF-268 CNS = tested on: SF-268 CNS
SF-295 CNS = tested on: SF-295 CNS
SF-539 CNS = tested on: SF-539 CNS
UACC-257 melanoma = tested on: UACC-257 melanoma
M14 melanoma = tested on: M14 melanoma

Compound | growth (NCI-H23 lung) | growth (NCI-H226 lung) | growth (NCI-H322M lung) [%] | growth (HOP-62 NSCLC) | growth (NCI-H460 lung) | growth (HOP-92 NSCLC) | growth (NCI-H522 lung) | growth (A549/ATCC NSCLC) | growth (786-0 renal) | growth (COLO 205 colon) | growth (DU-145 prostate) | growth (K-562 leukemia) | growth (MALME-3M melanoma) | growth (MDA-MB-231 breast) | growth (RXF 393 renal) | growth (SF-268 CNS) [%] | growth (SF-295 CNS) [%] | growth (SF-539 CNS) | growth (UACC-257 melanoma) | growth (M14 melanoma)
O=C(O)CSCc1nnc2n(Cc3ccccc3)c(=O)c3c4c(sc3n12)CCCC4 | 90.8% | 87.2% | 101 | 139% | 111% | 74.5% | 63.7% | 93.7% | 132% | 88.2% | 114% | 78.6% | 112% | 83.5% | 88.5% | 112 | 57.9 | 101% | 104% | 158%
CCN(CC)c1ccc2cc(C(Nc3ccc(Cl)cc3)c3nnnn3C(C)(C)C)c(=O)oc2c1 (stereo not given) | 95.6% | 82.9% | 93.8 | 99.5% | 84.1% | 76.9% | 79.5% | 77.9% | 94% | 114% | 93.6% | 78.9% | 98.1% | 90.8% | 86.9% | 80.6 | 95.9 | 94.8% | 92.2% | 97.6%
NC1=NC(=O)NC1(c1ccccc1)c1ccccc1 | 91.9% | 99% | 99.2 | 95.6% | 108% | 85.3% | 95.1% | 93.3% | 135% | 103% | 99.5% | 89.5% | 93.3% | 94% | 102% | 103 | 117 | 104% | 103% | 98.6%
O=C1/C(=C/c2ccc(OCc3ccccc3)cc2)Oc2cc(OCCN3CCCCC3)ccc21 | 74.5% | 89.6% | 97.9 | 95.7% | 70.3% | 70.9% | 87.5% | 80.1% | 69% | 105% | 91.9% | 9.17% (active) | 67.8% | 80.9% | 60.8% | 77.4 | 92.9 | 69.5% | 90% | 60.8%
COc1ccccc1S(=O)Nc1ccccc1 (stereo not given) | 104% | 102% | 94.9 | 124% | 93.6% | 98.5% | 74.9% | 74.4% | 103% | 117% | 116% | 104% | 86.2% | 92.5% | 100% | 100 | 98.5 | 109% | 78.4% | 111%
CCCc1cc2cc(-n3nc(C)c4c3CC(C)(C)CC4=O)cc(NC3CCSCC3)c2c(=O)[nH]1 | 36.8% | 90.2% | 63.4 | 45.9% | 66.5% | 93.2% | 47.7% | 49.1% | 66.8% | 41.9% | 42.9% | 19% | 64.6% | 55.6% | 33.7% | 81.2 | 62.2 | 75.4% | 84.6% | 56.6%
CCN1c2ccccc2C(Cl)(c2ccc(N(C)C)cc2)c2ccccc21 | 33.8% | 88.2% | 116 | 73.6% | 66% | 59.6% | 64.2% | 82.9% | 75.8% | 75.5% | 74.1% | 60.8% | 9.82% (active) | 70.3% | 59.4% | 54.2 | 88.4 | 93.7% | 70.3% | 72.9%
COc1ccc(NC(=S)NNc2ccc(-c3ccc(OC)c(OC)c3)nn2)cc1 | 106% | 107% | 96.7 | 97.8% | 99.7% | 106% | 97.9% | 110% | 101% | 112% | 107% | 104% | 112% | 96.1% | 120% | 92.9 | 101 | 97.6% | 103% | 99.2%
Cc1cnc(N)nc1OCCNC(=O)c1cccc(-c2ccc(S(=O)(=O)Nc3ccc4c(c3)N(C(=O)C3CC3)CCC4)cc2)c1 | 72.4% | 72% | 87.5 | 79.8% | 75.4% | 41% | 70.1% | 79.7% | 82.3% | 99.1% | 90.2% | 58.8% | 120% | 89.5% | 88.3% | 74.5 | 77.9 | 92% | 84.1% | 80.1%
CC(C)(C)OC(=O)N1C=C/C(=C\Cn2cc(-c3ccccc3)nn2)CC1 | 65% | 72% | 80.9 | 89.3% | 84.7% | 62.9% | 74.6% | 83.8% | 79.6% | 109% | 88.2% | 41.4% | 65.7% | 75.9% | 91.8% | 81 | 61 | 79.5% | 66% | 56.5%
Cc1cc(NN=C(c2ccc(O)cc2)c2ccc(O)cc2)c([N+](=O)[O-])cc1[N+](=O)[O-] | 31.9% | 99.2% | 59.1 | 54.2% | 27.3% | 40% | 15.4% | 11.8% | -5.42% (active) | 98.6% | 81.8% | 99.1% | 100% | 59.6% | 25.7% | 53.9 | 43.6 | 69.5% | 42.5% | 36.8%
c1nc(N2CCOCC2)c2[nH]ccc2n1 | 116% | 114% | 104 | 114% | 104% | 69.8% | 102% | 99.9% | 101% | 113% | 106% | 92.7% | 109% | 107% | 117% | 102 | 112 | 111% | 105% | 103%
Cc1ccc(S(=O)(=O)NCCCNc2nccc(-c3c(-c4cccc(F)c4)nc4occn34)n2)cc1 | 102% | 67.6% | 77.9 | 88.5% | 75.7% | 82.5% | 71.6% | 53.2% | 73.3% | 66% | 73.8% | 36.7% | 64.6% | 64% | 77.7% | 61.6 | 100 | 95.1% | 91.5% | 57%
O=C(NCCCNC(=O)OCc1ccc2c(Br)cc(Br)c(O)c2n1)OCc1ccc2c(Br)cc(Br)c(O)c2n1 | -46.3% (active) | 2.3% (active) | 32.7 | -19.1% (active) | 4.8% (active) | -80.3% (active) | -60.9% (active) | 6.61% (active) | -58.9% (active) | -76.8% (active) | -80.8% (active) | 3.3% (active) | -87.8% (active) | -68.5% (active) | -93.3% (active) | 10.3 | 20 | -96.8% (active) | -37.5% (active) | -65.8% (active)
CCOC(=O)/C(C#N)=C(\C)CCc1ccccc1 | 91.8% | 102% | 102 | 84.8% | 105% | 81.5% | 86.1% | 90.3% | 90.1% | 132% | 132% | 142% | 96.5% | 109% | 97.3% | 120 | 114 | 91.8% | 89.4% | 92.2%
